# This is a sample that favours compounds with a hit; in the whole collection about 21% have one here.
# D3 antag = D3 dopamine receptor (human) antagonism. max response, negative = inhibition, %. 360,000 compounds, 2.5% hits. AID 652054. D3R cells, DiscoveRx beta-arrestin luminescence, antagonist mode; active compounds read low. P35462; in the data active means max response below about -50%; inconclusive means no clear call, values can overlap the other calls; further: on the % scale 0 is the no-effect control and ±100 the full control effect
# Target sequence (P35462 whole entry, looked up): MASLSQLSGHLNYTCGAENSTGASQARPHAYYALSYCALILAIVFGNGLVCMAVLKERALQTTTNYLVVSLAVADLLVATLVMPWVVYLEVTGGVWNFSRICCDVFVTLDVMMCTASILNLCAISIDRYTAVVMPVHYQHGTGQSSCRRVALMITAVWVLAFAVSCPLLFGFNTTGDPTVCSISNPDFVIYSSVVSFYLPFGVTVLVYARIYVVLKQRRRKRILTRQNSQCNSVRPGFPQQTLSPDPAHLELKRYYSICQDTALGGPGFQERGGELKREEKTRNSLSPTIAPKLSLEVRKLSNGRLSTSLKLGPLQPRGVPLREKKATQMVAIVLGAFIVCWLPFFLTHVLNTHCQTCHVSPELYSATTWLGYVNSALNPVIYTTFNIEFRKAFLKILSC
#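 Cells plated overnight at 1500 cells/well, then exposed to library compounds with dopamine controls for 90 minutes at 37 degrees C. DiscoveRx reagent added for 30–60 minutes at room temperature; luminescence read, quantitative HTS format.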
# D3 ag = agonists of human D3 dopamine receptor | 410,000 compounds, 0.58% hits | P35462 | D3R DiscoveRx beta-arrestin cells, luminescence, 90 min | AID 652048 | max activation, %; in the data active means max activation above about 30%; further: 0% is about no effect
#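 Cells at 1500/well, incubated overnight, then treated with pinned compounds (dopamine as control) for 90 min at 37 degrees C. DiscoveRx reagent added for 30 - 60 minutes at room temperature; luminescence read.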
# IL1B secr inh = inflammasome signaling inhibition, IL-1 beta readout | 360,000 compounds, 4.7% hits | activity change, % at 57.5 µM | THP-1 LPS/ATP IL-1B secretion, AlphaLISA, 16 h; active compounds read low; in the data active means activity change below about -50%; inconclusive means mostly about -30% to -49%; further: on the % scale 0 is the no-effect control and ±100 the full control effect
#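 Secreted IL-1B measured by AlphaLISA bead assay after 16 h compound exposure of THP-1 cells; compounds (final up to 57.5 uM) added 1 h before LPS (250 ng/mL) and ATP (1.25 mM) stimulation; lower signal means less secretion.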
# DT40 TDP1 CPT = DT40-hTDP1 cell growth loss with CPT; 420,000 compounds, 12% hits; Potency, µM (titrated, usually from 46.2 µM), for the others: at the highest dose activity change, negative = growth inhibition, actives largely listed as inhibitors; chicken DT40 Tdp1-/-;hTDP1 cells + 20 nM CPT, ATP luminescence, 48 h; further: potency means the concentration at half of the fitted maximal effect; on the % scale 0 is the no-effect control and ±100 the full control effect; nearly all actives have a fitted effect of over 55% in size
#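 Chicken DT40 Tdp1-/- cells complemented with human TDP1, 400 cells/well, exposed to compounds plus 20 nM camptothecin for at least 48 h at 37 C; viability read as ATP content by CellTiter-Glo luminescence.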
# ClpP mod = qHTS Assay for Activators of ClpP; ATP-dependent Clp protease proteolytic subunit (Bacillus subtilis (strain 168)), P80244; purified B. subtilis ClpP, FRET peptide cleavage, 20 min; Potency, µM (highest dose often 57.5 µM), inactives show at the top dose activity change, negative = active; 340,000 compounds, 1.9% hits; AID 651965, 2013; active means well fitted falling curve with a large enough effect; inconclusive means small, poorly fitted or top-dose-only effect; inactive means no such curve, though single readings can be large or run the other way; further: potency means the concentration at half of the fitted maximal effect; the source files actives as falling curves though it sought activators and does not explain the sign; nearly all actives have a fitted effect of over 65% in size
# Target sequence (P80244 whole entry, looked up): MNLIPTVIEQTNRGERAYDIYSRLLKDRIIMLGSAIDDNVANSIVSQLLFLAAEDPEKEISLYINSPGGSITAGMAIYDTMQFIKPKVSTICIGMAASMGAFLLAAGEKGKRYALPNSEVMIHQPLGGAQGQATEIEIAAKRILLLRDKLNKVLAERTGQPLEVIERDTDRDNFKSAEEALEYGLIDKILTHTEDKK
#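 FRET quenching reversal measured ClpP activation: 10 microg/mL B. subtilis ClpP at pH 8 with the FRET-FV decapeptide, read at 430 nm after 320 nm excitation. The 20-min minus 0-min signal was scaled between DMSO/no-enzyme wells and ADEP (5.8 microM final).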
# DT40 TDP1 no CPT = qHTS for Inhibitors of human tyrosyl-DNA phosphodiesterase 1 (TDP1): qHTS in cells in absence of CPT; DT40 Tdp1-/- hTDP1 cells, no CPT, ATP luminescence, 48 h; Potency, µM (doses to about 46.2 µM), for inactives: top-dose activity change, negative = growth inhibition, actives largely listed as inhibitors; 420,000 compounds, 15% hits; AID 686978, 2013; further: potency means the concentration at half of the fitted maximal effect; on the % scale 0 is the no-effect control and ±100 the full control effect; nearly all actives have a fitted effect of over 55% in size
#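 Readout: luminescence from CellTiter-Glo after 30 min in the dark at RT. Cells: DT40 Tdp1-/- with stable hTDP1, 400/well. Exposure: compounds alone, ≥48 hr, 37 °C.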
# The depositor's hits bear a star; ? = inconclusive; / = no result given; ! = not confirmed by another sample; [ ] = another dose, or the depositor's remark. Unless noted, the call rests on the fitted dose curve; in most records, active means well fitted inhibition curve with a large enough effect; inconclusive means small, poorly fitted or top-dose-only effect; inactive means flat fitted curve, though single readings scatter.
SMILES,D3 antag,D3 ag,IL1B secr inh,DT40 TDP1 CPT,ClpP mod,DT40 TDP1 no CPT
Cc1cc2c(cc1S(=O)(=O)NCCc1ccccc1)NC(=O)CO2,8,3,-20,-7%,/,-19%
Cc1ccc(C(=O)COC(=O)c2ccccc2NC(=O)c2ccccc2)cc1[N+](=O)[O-],13,4,17,-10%,1%,-6%
Cc1nnc(N2CCCC(C(=O)Nc3ccccc3C(F)(F)F)C2)c2nn(-c3ccccc3)c(C)c12 (centres undefined),/,9,/,18µM*,-19%,18µM*
Cc1onc(-c2ccccc2)c1C(=O)NC1CCC(C)CC1 (centres undefined),8,15,34,13µM*,0%,?
CCOc1ccc(NC(=O)N[C@@H](Cc2ccccc2)C(=O)O)cc1,7,13,17,4%,/,4%
COc1ccc(C(=O)Nc2nc(-c3nnn(-c4cc(OC)ccc4OC)c3C)ns2)cc1,/,-13,/,16µM*,-20%,16µM*
O=C(CCC(=O)c1cccs1)Nc1ncccc1O,6,7,6,16%,?,7%
Cc1cccc(NC(=O)CSc2nnc3c4ccccc4n(C)c3n2)c1,/,4,/,-11%,0%,-18%
CC1CN(S(=O)(=O)c2ccc(C(=O)Nc3nnc(-c4ccco4)o3)cc2)CC(C)O1 (centres undefined),3,-4,7,23µM*,/,?
O=C(O)c1ccc(N2C(=O)C3C4c5ccccc5C(Br)(c5ccccc54)C3C2=O)cc1 (centres undefined),-1,-5,-8,31%,/,-16%
Cc1cccc(C(=O)OCC(=O)N2CCCCCC2)c1O,-18,-3,0,-8%,-5%,17%
CCc1cccc(C)c1Nc1c(-c2cccc(O)c2)nc2cnccn12,/,3,/,?,-23%,?
COc1cc(CN2CCOc3ccc(CN4CCC(O)(c5cccnc5)CC4)cc3C2)ccc1F,/,/,/,7%[9.04 µM],/,?
Cc1cc(Cl)c(O)c(-n2nc3ccccc3n2)c1,2,7,3,21µM*,-2%,?
O=C(Nc1ccc(S(=O)(=O)N2CCCC2)cc1)c1ccc(CN2CCc3ccccc3C2)cc1,?,-24,-2,8.2µM*,-22%,4.1µM*
Cc1cc(Cl)c(OCCOCCN2CCNCC2)c(Cl)c1,-7,-4,-23,?,0%,12µM*
Cc1cccc2c(C(O)c3cn(C)c4ccccc34)c[nH]c12 (centres undefined),/,/,/,11µM*,5%,16µM*
Cc1ccc(S(=O)(=O)Nc2ccccc2C(=O)Nc2ccc(S(=O)(=O)Nc3nccc(C)n3)cc2)cc1,0,-5,6,-10%,13µM*,-8%
Clc1ncnc2scc(-c3ccccc3)c12,-7,7,-70*,?,1%,?
CCOc1ccccc1NC(=O)CSc1nc2ccccc2nc1Cc1ccc(C)cc1,/,2,/,?,-1%,?
Cc1cc(C)c2cc(C(c3nnnn3CC3CCCO3)N3CCN4CCCC4C3)c(=O)[nH]c2c1 (centres undefined),-21,-18,11,-21%,?,-5%
CC1CC2CCCC(O)=C2C(=O)O1 (centres undefined),?,-9,-8,-1%,-4%,-2%
CCOC(=O)c1[nH]c2ccc(OC)cc2c1NC(=O)c1ccc(OC)c(OC)c1,40,5,0,-24%,-3%,?
O=C(Nc1ccccc1)Nc1ccccc1,?,-8,-1,18µM*!,2%,?
Cc1cccc(NC(=O)CCN2C(=O)c3cccc([N+](=O)[O-])c3C2=O)c1,-4,2,16,1%,1%,18%
SMILES,D3 antag,D3 ag,IL1B secr inh,DT40 TDP1 CPT,ClpP mod,DT40 TDP1 no CPT
CCCN1CCC(N(CCc2ccccc2)Cc2ccccc2)CC1,-97*,-5,-13,-25%,3%,?
COc1cc(CNc2ccc3[nH]c(=O)[nH]c3c2)ccc1OCC(=O)NC(C)(C)C,7,4,-16,?,17%,?
CCC(C)(C)n1nnnc1C(c1ccc2ncccc2c1)N1CCN(c2ccc(O)cc2)CC1 (centres undefined),0,-8,-4,-6%,/,-25%
CCc1cc(C(=O)OC)c(NC(=O)CN2CCN(C(=O)C3CCCO3)CC2)s1 (centres undefined),0,1,0,-29%,2%,-24%
Cc1sc2ncn(CC(=O)Nc3ccc(F)cc3Cl)c(=O)c2c1S(=O)(=O)N1CCN(c2ncccn2)CC1,/,8,/,-6%,-16%,-16%
CC(OC(=O)c1cccc(O)c1)C(=O)N(C)Cc1ccccc1 (centres undefined),-7,2,-11,-26%,-4%,-8%
CC1CN(S(=O)(=O)c2cccc(C(=O)OCCOc3ccccc3)c2)CC(C)O1 (centres undefined),26,-9,-4,21µM*,1%,?
CC(C)C[C@H](NC(=O)c1nc[nH]c1C(=O)N1CCN(C(=O)OC(C)(C)C)CC1)C(=O)OCc1ccccc1,0,1,-71*,18µM*,3%,16µM*
COc1cccc(C2N(c3ccccc3)CCN2c2ccccc2)c1OC,-12,-5,-7,-6%,/,-22%
COC(=O)c1cc(=O)nc2sccn12,-9,0,8,-5%,28µM*,-11%
Cc1cc[n+](C)c2ccccc12,/,/,/,4%,-4%,-21%
CCOc1ccccc1NC(=O)CSc1c(C)cnc2c1c(=O)n(C)c(=O)n2C,/,1,/,?,0%,?
O=[N+]([O-])c1cccc(C=NNC(=S)NC23CC4CC(CC(C4)C2)C3)c1,-4,-16,13,?,1%,?
CC(CNC(=O)c1csc2c1CCCCC2)c1ccccc1 (centres undefined),/,-17,/,21µM*,-2%,16µM*
CCSc1nnc(-c2cnn(-c3ccccc3)c2-n2cccc2)n1C,0,4,18,?,-2%,-41%
Fc1ccc(CN2CCN(C(c3ccccc3)c3ccccc3)CC2)cc1,-82*,-23,4,?,0%,?
Oc1ccccc1N1CCN(c2ncnc3scc(-c4ccccc4)c23)CC1,106,39*,?,?,/,23µM*
COc1ccc(N2CCN(S(=O)(=O)c3ccc4c(c3)CCCN4C(C)=O)CC2)cc1,/,0,/,16µM*,-2%,?
COc1cc(NS(=O)(=O)c2ccc(-c3cc(C)no3)cc2)cc(OC)c1,/,4,/,1.8µM*,-6%,2.1µM*
